Experimental data from PubChem BioAssay AID492993 (Johns Hopkins Ion Channel Center, 2010).
In all, about 4,900 compounds went through this assay and about 200 (4.1%) were called active.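 The calls were made as follows: active = thallium signal drop more than 5 SD beyond the mean of the no-compound control wells, seen in both duplicate plates; inactive = the rest.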 A selection follows.

Biological target: Inward rectifier potassium channel 2 (Mus musculus) (UniProt P35561)
Assay: off-target Kir2.1 potassium flux block – cell-based, HEK293, thallium flux, selectivity assay for KCNK9 modulator project, confirmation (AID 492993);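 as to inhibition: signal is fluorescence rise after thallium addition divided by baseline fluorescence; plate controls were assay buffer only for no effect and full block by chlorpromazine control for full effect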
Conditions: Kir2.1 cells, FluxOR thallium flux fluorescence, at 10 µM; active compounds read high

Chain of Inward rectifier potassium channel 2 (Mus musculus) (P35561 whole entry, looked up): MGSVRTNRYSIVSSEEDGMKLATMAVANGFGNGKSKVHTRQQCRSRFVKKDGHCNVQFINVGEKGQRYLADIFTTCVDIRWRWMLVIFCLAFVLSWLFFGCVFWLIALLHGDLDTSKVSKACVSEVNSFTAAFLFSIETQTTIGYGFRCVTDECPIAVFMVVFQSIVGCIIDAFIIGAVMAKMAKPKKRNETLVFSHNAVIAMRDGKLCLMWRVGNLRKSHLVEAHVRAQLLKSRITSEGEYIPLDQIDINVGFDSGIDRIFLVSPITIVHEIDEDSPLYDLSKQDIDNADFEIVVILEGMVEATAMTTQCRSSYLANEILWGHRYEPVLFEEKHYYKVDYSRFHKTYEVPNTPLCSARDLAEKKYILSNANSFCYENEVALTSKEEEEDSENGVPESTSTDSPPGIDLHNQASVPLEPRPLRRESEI

SMILES	inhibition
Cc1ccc(NC2CCCN(C(=O)CCC3(C)CC3)C2)cc1C (stereo not drawn)	inactive
Cc1cccc2cc(CN(Cc3nnnn3Cc3ccccc3)C3CCCC3)c(=O)[nH]c12	inactive
Fc1cccc(Cl)c1CSc1ccc(-c2ccco2)nn1	inactive
O=C1CC(NNc2ccccc2)C(=O)N1c1cccc(Cl)c1 (stereo not drawn)	inactive
O=C(NCCCc1ccccc1)c1cc(COc2c(F)cccc2F)on1	inactive
CCN(CC)C(=O)CC1(c2ccccc2OC)CCOC(C(C)C)C1 (stereo not drawn)	inactive
CCOc1ccc(C2c3[nH]c4ccccc4c3CCN2Cc2cccn2-c2ncccn2)cc1 (stereo not drawn)	inactive
COc1cc(Cl)c(S(=O)(=O)N2CCN(Cc3ccc4c(c3)OCO4)CC2)cc1Cl	inactive
O=C(Nc1nnc(SCc2ccc(Cl)cc2Cl)s1)C1COc2ccccc2O1 (stereo not drawn)	inactive
CCOc1ccc2[nH]c(=O)c(CN(Cc3nnnn3CCc3ccccc3)CC3CCCO3)cc2c1 (stereo not drawn)	inactive
O=C(CNCCC1=CCCCC1)Nc1ccccc1N1CCCCCC1	34.5% (active)
Cn1nc(-c2ccccc2)c(CSc2cccc(Cl)c2)c1Cl	inactive
COCCNc1cc(-c2ccccc2)nc2cc(-c3cccc(F)c3)nn12	inactive
COc1ccc(CCNc2ncnc3c2nnn3Cc2ccccc2)cc1	inactive
Cc1cc2ccccn2c1C(=O)c1cccc(S(=O)(=O)N2CCOCC2)c1	inactive
CCCCN(CC)C(=O)C1CCCN(S(=O)(=O)c2cccc3nsnc23)C1 (stereo not drawn)	inactive
FC(F)(F)c1cc(-c2ccco2)nc(NCc2ccc(Cl)cc2)n1	inactive
Cc1ccc(SCC(=O)c2cc(C)c(OC(=S)N(C)C)c(C)c2)cc1	inactive
C=CCN(N=Nc1cccc([N+](=O)[O-])c1)c1cccc([N+](=O)[O-])c1	inactive
CCCCCCCCn1c2c(c(=N)c3c1CCC3)CCCC2	84% (active)
C=CCc1cc(S(=O)(=O)c2ccc(O)c(CC=C)c2)ccc1O	inactive
Cc1ccc(-c2csc(NCCc3nc4cc(Cl)c(Cl)cc4n3CCOCCO)n2)cc1	inactive
O=C(NC1Cc2ccccc2C1)c1cc(COc2cccc(C(F)(F)F)c2)on1	inactive
C=CCOc1ccc(/C=N/NC(=O)C(C)Sc2ccccn2)cc1OCC (stereo not drawn)	inactive
COc1cc(C(CCN2CCN(c3ccccc3)CC2)c2c(OC)cc(OC)c3ccc(=O)oc23)cc(OC)c1OC (stereo not drawn)	inactive
CCCCCn1c(=O)c(C(=O)OCC)c(Cl)c2ccccc21	inactive

SMILES	inhibition
Cc1ccccc1CSc1nnc(CCCCCNC(=O)OC(C)(C)C)o1	inactive
COC(=O)c1sc(-c2ccc(C(C)(C)C)cc2)cc1NC(=O)/C=C/C(=O)O	inactive
O=C(CSCc1ccc(Cl)cc1)N1CCN(Cc2ccc3c(c2)OCO3)CC1	inactive
O=[N+]([O-])/C=C/c1ccc2c(ccn2Cc2ccccc2)c1	41.5% (active)
Cc1cc(Oc2ccc(Cl)cc2)nc(SCC(=O)c2ccccc2)n1	inactive
CN(CCOc1ccccc1)C(=O)c1cc(COc2c(F)cccc2F)on1	inactive
CCn1cnc2scc(-c3ccc(C)c(C)c3)c2c1=O	inactive
CCC1(C)Cc2c(sc3[nH]c(=S)n(Cc4ccccc4)c(=O)c23)CO1 (stereo not drawn)	inactive
Cc1ccc(CN(N=Nc2nonc2N)c2nonc2N)c(C)c1	inactive
O=C(NCc1ccccc1)C1=C[C@@H](C2CCCCC2)C[C@@H](OCc2ccc(CO)cc2)O1	inactive
Cc1onc(-c2ccc(Cl)cc2)c1-c1ccnn1S(=O)(=O)c1ccc(Cl)cc1	inactive
CN(C)S(=O)(=O)N1CCC(Oc2cccc(C(=O)NCCCC3CCCC3)c2)CC1	inactive
CC(C)N(C(=O)CSc1nc(COc2ccccc2)nc2ccccc12)C(C)C	inactive
COc1cccc2cc(C(C)N(CCCN3CCOCC3)C(=O)Nc3ccc(Cl)cc3)oc12 (stereo not drawn)	inactive
CCOC(=O)c1c(NC(=O)CCCN2CCOCC2)sc2c1CC(C)(C)OC2	inactive
O=C(Nc1ccc(Oc2ccccc2)cc1)c1ccco1	inactive
Cc1cccc(C(=O)Nc2ccccc2N2CCN(c3ccc(F)cc3)CC2)c1	inactive
Cc1ccc(CN2CCN(/N=C/c3ccco3)CC2)c(C)c1	inactive
COc1ccc(/C=C2\CCc3ccccc3C2=O)c(OC)c1OC	inactive
O=C(CSCc1ccc(Br)cc1)Nc1ccc(S(=O)(=O)N2CCCCCC2)cc1	inactive
CCOC(=O)Cc1cc(=O)[nH]c(=O)[nH]1	inactive
Cc1ccccc1CSCCNC(=O)c1ccc(N(C)S(=O)(=O)c2ccccc2)cc1	inactive
O=C(COC(=O)/C(=C/c1cccs1)c1cccs1)NCc1ccccc1Cl	inactive
Cc1ccc(C2=NN(C)c3nc4ccccc4n3C2)cc1	inactive
Clc1ccc(CSc2nnc(/C=C/c3ccccc3)o2)c(Cl)c1	inactive
CCCOc1ccc2c3c(c(=O)oc2c1OCCC)CCC3	inactive

SMILES	inhibition
O=C(N/N=C/c1ccccn1)c1cccc(NC(=O)c2ccc(Cl)cc2)c1	inactive
Cc1[nH][nH]c(=O)c1C(c1ccc(-c2ccc(Cl)cc2)o1)c1c(C)[nH][nH]c1=O	38% (active)
CCC(C)(C)n1nnnc1C(c1cccs1)N1CCN(c2nc3ccccc3s2)CC1 (stereo not drawn)	inactive
O=C(Cc1ccccc1)n1nc(-c2ccccc2)nc1NCc1ccco1	inactive
CCc1nnc(NS(=O)(=O)c2ccc(NC(=S)NC(=O)/C=C/c3cccs3)cc2)s1	inactive
COc1ccccc1/C=C/C=N/n1c(-c2ccc(Cl)cc2Cl)n[nH]c1=S	inactive
COc1ccc(C2CC(c3cccs3)=NN2c2ccccc2)cc1 (stereo not drawn)	inactive
COc1ccc(OC)c(-c2csc(-c3cccs3)n2)c1	inactive
CCOC(=O)N1CCN(C(=O)COc2ccc3oc4c(c3c2)CCCC4)CC1	inactive
CCOc1ccc(C(C)C)cc1S(=O)(=O)n1nc(C)cc1C	inactive
CCCCOC(=O)CCCc1ccc([N+](=O)[O-])cc1[N+](=O)[O-]	inactive
CC1=NN(c2cccc(Cl)c2)C(=O)C12CC(C)=C(C)CS2 (stereo not drawn)	inactive
O=C1/C(=C/c2ccc3c(c2)OCO3)CCC/C1=C\c1ccc2c(c1)OCO2	inactive
Cc1cccc(NC(=O)CN2CCCN(S(=O)(=O)c3ccc(Br)s3)CC2)c1	inactive
CCOc1ccccc1NC(=O)C12CC3CC(C1)CC(c1ccc(C)cc1)(C3)C2	inactive
Cc1cccc(N(C)C(=O)CN2C(=O)COc3ccc(S(=O)(=O)N4CCCCCC4)cc32)c1	inactive
O=C(OCC(=O)N(CCc1ccccc1)Cc1ccccc1)c1ccccc1[N+](=O)[O-]	inactive
CC(C)CC(COCc1ccc(Cl)cc1)N1CCN(C(=O)c2ccc(C(F)(F)F)cc2)CCC1=O (stereo not drawn)	inactive
CC1(C)CC(N2CCN(C(c3ccccc3)c3ccccc3)CC2)=CC(=[N+]2CCCCC2)C1	65% (active)
O=C(Cn1cc(C(=O)c2cccs2)c2ccccc21)NCc1cccs1	inactive
CCCCN(Cc1ccccc1)C(=O)C1CCN(Cc2sccc2C)CC1	inactive
CC1=CC(C)(C)N(C(=O)CSc2nnc(-c3ccccc3)o2)c2ccc(C)cc21	inactive
CCOC(=O)C1(CCOc2ccccc2)CCN(Cc2cc(OC)c(O)cc2Cl)CC1	inactive
N#Cc1nc(Cc2cccc3ccccc23)oc1NCc1ccc2c(c1)OCO2	51% (active)
COc1cccc(COC(=O)C2CCN(S(=O)(=O)c3ccc(Cl)cc3)CC2)c1OC	inactive
COc1ccc(C(=O)NN2C(=O)C3C(c4ccccc4)C=CC(c4ccccc4)C3C2=O)cc1 (stereo not drawn)	inactive

SMILES	inhibition
C/C(=N\NC(=S)Nc1ccc(C)cc1)c1cc2ccccc2o1	inactive
O=C1c2ccccc2C2=Nc3ccccc3SC(c3ccccc3F)C12 (stereo not drawn)	inactive
CCOc1cccc(OCCCOc2cccc3cccnc23)c1	inactive
Cc1ccnc(N2CCN(C(=O)CSc3nc4ccccc4nc3N3CCCCC3)CC2)c1	inactive
O=C(Nc1ccccc1[N+](=O)[O-])C1C(c2ccccc2)=C1c1ccccc1	inactive
Fc1ccc(Cn2nnnc2C(c2cccs2)N2CCCCCC2)cc1 (stereo not drawn)	inactive
O=S(=O)(Nc1cccc(Oc2ccc(Cl)cc2)n1)c1ccc(F)cc1	inactive
Cc1ncoc1C(=O)N1CCCC(C(=O)c2ccc3c4c(cccc24)CC3)C1 (stereo not drawn)	inactive
CCC1=NN(C(=O)Cc2ccc([N+](=O)[O-])cc2)C(O)(c2ccc(Br)cc2)C1 (stereo not drawn)	inactive
COc1ccc(-c2n[nH]c3c2CN(C(=O)c2ccc(F)cc2)CC3)cc1	inactive
Clc1cccc(-c2nc3nc4ccccc4nc3n2Cc2ccco2)c1	inactive
CN(c1ccccc1)S(=O)(=O)c1cccc(NC(=O)Cc2c(F)cccc2Cl)c1	28.5% (active)
COc1ccc(C(CCN(Cc2ccc(OC)c(OC)c2)C(=O)CCl)c2ccccc2)cc1 (stereo not drawn)	inactive
Cc1ccc(C(=O)c2c(NC(=O)c3ccncc3)sc3c2CCCC3)cc1	inactive
COc1cccc(CN(C)C(=O)CC23CC4CC(CC(C4)C2)C3)c1OC	inactive
COC(=O)c1cccc(C(=O)N2CCCC(Nc3ccc4c(c3)OCCO4)C2)c1 (stereo not drawn)	inactive
COc1cccc(NC(=S)N(CCc2c(C)[nH]c3ccccc23)Cc2ccco2)c1	inactive
Cc1cccc(NC(=O)c2sc3nc4c(c(-c5ccco5)c3c2N)CCC4)c1	inactive
COc1cccc(-c2cc3nc4c(c(N5CCC6(CC5)OCCO6)n3n2)CCCC4)c1	inactive
Cc1cc(OC(C)C(=O)Nc2ccc(S(=O)(=O)Nc3onc(C)c3C)cc2)cc(C)c1Cl (stereo not drawn)	inactive
O=C(NCc1ccco1)c1ccc(NS(=O)(=O)c2cccc([N+](=O)[O-])c2)cc1	inactive
O=C(Nc1ccc(Cl)c(Cl)c1)N1CC=C(c2ccccc2)CC1	inactive
CC1CCN(C(=S)c2ccc(-c3ccc(Cl)cc3Cl)o2)CC1	inactive
COc1ccc([N+](=O)[O-])cc1-c1nc2ccccc2nc1-c1ccccc1	inactive
CCCCNC(=S)N/N=C1\CCCCc2ccccc21	inactive
